Several values for one entry are separate records, joined by “and”; a condition that tells them apart may be missing. Equal values may be shown once. Screen size: about 5,500 compounds; about 2,000 (36%) were called active. Not shown: some 18% with an inconclusive outcome. Cut-off read from the data, not from the text of the source: active = normalized growth mostly below about 0.91 (no sharp cut-off); inconclusive = no clear call, values can overlap the other calls; inactive = mostly above about 0.92. Some of the results follow.
Experiment: chemical genetic growth profiling, strain panel (AID 1159580);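 note: tested at 20 µM; growth read once vehicle control cultures reached saturation at 30 °C; 1 = growth at the plate median or of vehicle wells; lower values mean less growth of the strain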
Conditions: S. cerevisiae deletion strains, growth OD

Measured: normalized growth

CC1(C)C2CC(=O)[C@]3(C)C(CC[C@@]4(C)[C@H](c5ccoc5)OC(=O)[C@H]5O[C@]543)[C@@]2(C)C(=O)C[C@H]1O (stereo not given in full)
inactive: locus YAL013W, strain DEP1, hits give low values 1.03 | locus YAL021C, strain ccr4, hits give low values 1.01 | locus YAL026C, strain drs2, hits give low values 1 | locus YAL030W, strain snc1, hits give low values 1.01 | locus YBL061C, strain skt5, hits give low values 1 | locus YBR009C, strain hhf1, hits give low values 0.992 | locus YBR021W, strain FUR4, hits give low values 0.995 | locus YBR023C, strain chs3, hits give low values 1.02 | locus YBR171W, strain sec66, hits give low values 1.01 | locus YBR229C, strain ROT2, hits give low values 1 | locus YBR231C, strain swc5, hits give low values 1 | locus YBR279W, strain paf1, hits give low values 1.01 | locus YCL011C, strain gbp2, hits give low values 1.02 | locus YCL016C, strain dcc1, hits give low values 1.01 | locus YCL029C, strain bik1, hits give low values 1.01 | locus YCL061C, strain MRC1, hits give low values 1 | locus YCL069W, strain vba3, hits give low values 1.01 | locus YCR088W, strain abp1, hits give low values 1.01 | locus YDL005C, strain med2, hits give low values 1 | locus YDL035C, strain GPR1, hits give low values 0.975 | locus YDL040C, strain nat1, hits give low values 1 | locus YDL074C, strain BRE1, hits give low values 1.03 | locus YDL101C, strain DUN1, hits give low values 1.03 | locus YDL185W, strain tfp1, hits give low values 1.02 | locus YDL192W, strain arf1, hits give low values 1.01 | locus YDR001C, strain nth1, hits give low values 1 | locus YDR069C, strain doa4, hits give low values 0.995 | locus YDR101C, strain arx1, hits give low values 1 | locus YDR137W, strain rgp1, hits give low values 1.06 | locus YDR150W, strain NUM1, hits give low values 1 | locus YDR159W, strain sac3, hits give low values 1.01 | locus YDR162C, strain NBP2, hits give low values 0.983 | locus YDR195W, strain ref2 0.977 | locus YDR297W, strain sur2, hits give low values 1.01 | locus YDR318W, strain mcm21, hits give low values 1.01 | locus YDR334W, strain swr1, hits give low values 1.01 | locus YDR335W, strain msn5, hits give low values 0.999 | locus YDR388W, hits give low values 1.01 | locus YDR392W, strain spt3, hits give low values 1.01 | locus YDR502C, strain sam2, hits give low values 1.02 | locus YEL003W, strain gim4, hits give low values 1.01 | locus YEL037C, strain rad23, hits give low values 1 | locus YEL061C, strain CIN8 (second series), hits give low values 0.996 | locus YEL061C, strain CIN8, hits give low values 1 | locus YER015W, strain faa2, hits give low values 0.995 | locus YER016W, strain bim1, hits give low values 1.01 | locus YER110C, hits give low values 1.02 | locus YER111C, strain swi4, hits give low values 1.01 | locus YER155C, strain BEM2 (second series), hits give low values 1.02 | locus YER155C, strain BEM2, hits give low values 1 | locus YER167W, strain BCK2, hits give low values 0.993 | locus YFR010W, strain ubp6, hits give low values 0.997 | locus YGL078C, strain dbp3, hits give low values 1.01 | locus YGL086W, strain mad1, hits give low values 1.01 | locus YGL167C, strain pmr1, hits give low values 1.01 | locus YGL173C, strain kem1, hits give low values 1.02 | locus YGL227W, strain vid30, hits give low values 1.01 | locus YGL240W, strain doc1, hits give low values 1.03 | locus YGL248W, strain PDE1, hits give low values 1.03 | locus YGL253W, strain hxk2, hits give low values 1 | locus YGR078C, strain PAC10, hits give low values 1.03 | locus YGR135W, strain pre9, hits give low values 1.01 | locus YGR252W, strain gcn5, hits give low values 0.993 | locus YHR013C, strain ard1, hits give low values 1.01 | locus YHR027C, strain rpn1, hits give low values 1.01 | locus YHR030C, strain SLT2, hits give low values 0.992 and 1.02 | locus YHR079C, strain IRE1 (second series), hits give low values 1.02 | locus YHR079C, strain IRE1, hits give low values 1.02 | locus YHR094C, strain hxt1, hits give low values 1.02 | locus YHR129C, strain ARP1, hits give low values 1.01 | locus YHR142W, strain chs7, hits give low values 0.999 | locus YHR200W, strain rpn10, hits give low values 1.01 | locus YIL066C, strain RNR3, hits give low values 0.979 | locus YIL073C, strain SPO22, hits give low values 1.03 | locus YIL125W, strain kgd1, hits give low values 1.01 | locus YIR030C, strain dcg1, hits give low values 1.02 | locus YJL092W, strain hpr5, hits give low values 1 | locus YJL095W, strain BCK1 (second series), hits give low values 1.01 | locus YJL095W, strain BCK1, hits give low values 1.06 and 1.03 | locus YJL115W, strain asf1, hits give low values 1 | locus YJL129C, strain trk1, hits give low values 1.03 | locus YJL134W, strain LCB3, hits give low values 0.999 | locus YJL154C, strain vps35, hits give low values 1 | locus YJL164C, strain tpk1, hits give low values 1 | locus YJL166W, strain qcr8, hits give low values 1.01 | locus YJL168C, strain set2, hits give low values 1.01 | locus YJL187C, strain SWE1 (second series), hits give low values 1.05 | locus YJR043C, strain POL32, hits give low values 0.963 | locus YJR066W, strain TOR1, hits give low values 0.956 | locus YJR075W, strain HOC1, hits give low values 1.03 | locus YKL009W, strain mrt4, hits give low values 1.03 | locus YKL068W, hits give low values 1.01 | locus YKL085W, strain MDH1 (second series), hits give low values 1 | locus YKL085W, strain MDH1, hits give low values 1 | locus YKL160W, strain elf1, hits give low values 1.01 | locus YKL190W, strain CNB1, hits give low values 1.01 | locus YKR001C, strain vps1, hits give low values 1.05 | locus YKR026C, strain gcn3, hits give low values 1 | locus YKR091W, strain srl3, hits give low values 1 | locus YLL001W, strain dnm1, hits give low values 1.01 | locus YLL026W, hits give low values 1.01 | locus YLL041C, strain sdh2, hits give low values 0.998 | locus YLR027C, strain aat2, hits give low values 1.01 | locus YLR039C, strain RIC1, hits give low values 1.02 | locus YLR058C, strain SHM2, hits give low values 1.02 | locus YLR102C, strain apc9, hits give low values 1.02 | locus YLR113W, strain HOG1, hits give low values 0.981 | locus YLR221C, strain rsa3, hits give low values 1 | locus YLR258W, strain gsy2, hits give low values 1.01 | locus YLR262C, strain YPT6 (second series), hits give low values 0.982 | locus YLR262C, strain YPT6, hits give low values 1 | locus YLR268W, strain sec22, hits give low values 1.02 | locus YLR320W, strain mms22, hits give low values 1.01 | locus YLR330W, strain CHS5, hits give low values 1 | locus YLR342W, strain FKS1 (second series), hits give low values 0.988 | locus YLR342W, strain FKS1, hits give low values 1.01 | locus YLR357W, strain rsc2, hits give low values 0.994 | locus YLR370C, strain arc18, hits give low values 0.996 | locus YLR371W, strain rom2, hits give low values 1.02 | locus YLR384C, strain iki3, hits give low values 1.01 | locus YLR418C, strain cdc73, hits give low values 1.03 | locus YML016C, strain PPZ1, hits give low values 0.997 | locus YML032C, strain rad52, hits give low values 1.01 | locus YML120C, strain ndi1, hits give low values 1.01 | locus YML124C, strain tub3, hits give low values 1.01 | locus YMR058W, strain fet3, hits give low values 1 | locus YMR078C, strain ctf18, hits give low values 1.02 | locus YMR125W, strain sto1, hits give low values 1.02 | locus YMR129W, hits give low values 1.02 | locus YMR205C, strain PFK2, hits give low values 1 | locus YMR223W, strain ubp8, hits give low values 1.01 | locus YMR231W, strain pep5, hits give low values 1.01 | locus YMR263W, strain SAP30, hits give low values 1.04 | locus YMR307W, strain GAS1, hits give low values 1.04 | locus YNL067W, strain RPL9B, hits give low values 1.05 | locus YNL071W, strain lat1, hits give low values 1 | locus YNL153C, strain GIM3, hits give low values 1.04 | locus YNL183C, strain NPR1, hits give low values 0.962 | locus YNL209W, strain ssb2, hits give low values 0.997 | locus YNL233W, strain BNI4, hits give low values 1.04 | locus YNL248C, strain rpa49, hits give low values 1.02 | locus YNL250W, strain rad50, hits give low values 1.02 | locus YNL271C, strain bni1, hits give low values 1.01 | locus YNL298W, strain CLA4, hits give low values 1.02 | locus YNL307C, strain MCK1, hits give low values 1.02 | locus YNL322C, strain KRE1 (second series), hits give low values 1.03 | locus YNR049C, strain mso1, hits give low values 0.995 | locus YNR052C, strain pop2, hits give low values 1.02 | locus YOL012C, strain htz1 2.06 | locus YOL147C, strain pex11, hits give low values 1.02 | locus YOR001W, strain rrp6, hits give low values 0.995 | locus YOR061W, strain CKA2, hits give low values 0.999 | locus YOR069W, strain VPS5, hits give low values 1.01 | locus YOR070C, strain gyp1, hits give low values 1.01 | locus YOR080W, strain dia2, hits give low values 0.997 | locus YOR083W, strain WHI5, hits give low values 1.01 | locus YOR106W, strain vam3, hits give low values 1 | locus YOR136W, strain idh2, hits give low values 1.03 | locus YOR144C, strain elg1, hits give low values 1.01 | locus YOR184W, strain ser1, hits give low values 1.01 | locus YOR231W, strain MKK1, hits give low values 1.02 | locus YOR265W, strain rbl2, hits give low values 0.99 | locus YOR270C, strain vph1, hits give low values 0.948 | locus YOR290C, strain snf2, hits give low values 1.01 | locus YOR316C, strain cot1, hits give low values 1.01 | locus YPL051W, strain arl3, hits give low values 1.01 | locus YPL078C, strain atp4, hits give low values 1.01 | locus YPL106C, strain sse1, hits give low values 1.01 | locus YPL240C, strain hsp82, hits give low values 1.02 | locus YPL256C, strain CLN2, hits give low values 1.01 | locus YPR119W, strain clb2, hits give low values 1.01 | locus YPR141C, strain kar3, hits give low values 1.01 | locus YPR163C, strain tif3, hits give low values 1.01 | locus YPR167C, strain met16, hits give low values 1.01 | strain wtn01, hits give low values 1.02

Source: PubChem BioAssay AID1159580 (chemical genetic matrix, 2015)
